The target in experiment [1] is Estrogen-related receptor gamma (Homo sapiens) (UniProt P62508). Description: ATG_ERRg_TRANS: Attagene TRANS-FACTORIAL HepG2 Assay for human Estrogen-Related Receptor gamma (ERRg) (AID 2282977).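 Further: hits increase reporter signal over DMSO so potencies reflect activators.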 The conditions noted are these: HepG2 Attagene TRANS reporter, ERRg transactivation. In outline:
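Exogenous NR-Gal4 chimera activity measured as reporter transcript induction after 24 h in transiently transfected HepG2 cells. RNA reverse-transcribed, PCR-amplified, 6-FAM-labelled and resolved by capillary electrophoresis; increase over DMSO baseline.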

Experiment [2] concerns the target Glucocorticoid receptor (Homo sapiens) (UniProt P04150). As to the kind of experiment: ATG_GR_TRANS: Attagene TRANS-FACTORIAL HepG2 Assay for human Glucocorticoid Receptor (GR) (AID 2282978).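 Further: activators score as hits since higher reporter transcript over DMSO is fitted.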 The conditions noted are these: HepG2 Attagene TRANS GR reporter, mRNA transcription. In outline:
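Transient MRTU transfection of HepG2 (GAL4-UAS reporters, exogenous NR-GAL4 chimeras), 24 h dosing. Readout: reporter transcript via RT-PCR + capillary electrophoresis fluorescence. Positive direction vs DMSO baseline.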

Experiment [3] addresses Bile acid receptor (Homo sapiens) (UniProt Q96RI1). Description: ATG_FXR_TRANS: Attagene TRANS-FACTORIAL HepG2 Assay for Farnesoid X Receptor (FXR) (AID 2282979).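 Further: hits raise reporter mRNA above DMSO so AC50 marks FXR activation.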 The conditions noted are these: HepG2 Attagene TRANS FXR-GAL4 reporter transcription. An outline of the steps:
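HepG2 cells were transiently transfected with GAL4-UAS reporters driven by chimeric NR-Gal4 proteins and dosed for 24 h. Reporter mRNA was quantified by RT-PCR, fluorescent labelling, HpaI digestion and capillary electrophoresis, with gain of signal scored versus DMSO.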

Experiment [4] is described as follows: ATG_M_32_TRANS: Attagene TRANS-FACTORIAL HepG2 Assay for M32 Transcription Factor (Internal Marker) (AID 2282984).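 Further: transcript level of a background control reporter unit measured by RT-PCR and capillary electrophoresis.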 Conditions: HepG2 Attagene TRANS M32 internal marker reporter. An outline of the steps: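 Internal background reporter in transfected HepG2: after 24 h chemical exposure, RNA reverse-transcribed, reporter cDNA amplified, fluorescently labelled and HpaI-cut, then sized by capillary electrophoresis. Gain of signal fitted against DMSO control.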

Experiment [5] concerns the target Transcriptional activator Myb (Homo sapiens) (UniProt P10242). Description: ATG_Myb_CIS: Attagene CIS-FACTORIAL HepG2 Assay for human Myeloblastosis (Myb) Proto-Oncogene Transcription Factor (AID 2282986; active means hit-call score of the fitted dose curve at least 0.9, where 1 is the maximum; inactive means score below 0.9). Conditions: HepG2 Attagene CIS-FACTORIAL Myb reporter transcription; actives raise or lower the signal. An outline of the steps:
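HepG2, transient MRTU transfection (cis-element promoters, endogenous TF activity), 24 h compound exposure. Readout: reporter mRNA via RT-PCR, 6-FAM labeling, HpaI digest, capillary electrophoresis. Gain/loss fit vs DMSO.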

Experiment [6] deals with Oxysterols receptor LXR-alpha (Homo sapiens) (UniProt Q13133). Description: ATG_LXRa_TRANS: Attagene TRANS-FACTORIAL HepG2 Assay for human Liver X Receptor alpha (LXRa) (AID 2282980). Conditions: HepG2 Attagene TRANS reporter, LXRa transactivation. An outline of the steps:
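HepG2 cells transiently transfected with GAL4-UAS reporter units for chimeric NR-Gal4 proteins, exposed to chemicals for 24 h. Reporter mRNA quantified by RT-PCR and capillary electrophoresis; gain of signal fitted relative to DMSO.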

For experiment [7], the target named is Hepatocyte nuclear factor 4-alpha (Homo sapiens) (UniProt P41235). As to the kind of experiment: ATG_HNF4a_TRANS: Attagene TRANS-FACTORIAL HepG2 Assay for human Hepatocyte Nuclear Factor 4 alpha (HNF4a) (AID 2282982). Conditions: HepG2 HNF4a transactivation reporter, mRNA readout. In outline: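 Activity of an exogenous HNF4a–Gal4 fusion scored as induced GAL4-UAS reporter transcripts after 24 h chemical exposure of transfected human HepG2 cells. Read-out via RT-PCR with 6-FAM labelling and capillary electrophoresis; rise over DMSO baseline.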
Chain of Hepatocyte nuclear factor 4-alpha (Homo sapiens) (P41235 whole entry, looked up, the tested form may be a part): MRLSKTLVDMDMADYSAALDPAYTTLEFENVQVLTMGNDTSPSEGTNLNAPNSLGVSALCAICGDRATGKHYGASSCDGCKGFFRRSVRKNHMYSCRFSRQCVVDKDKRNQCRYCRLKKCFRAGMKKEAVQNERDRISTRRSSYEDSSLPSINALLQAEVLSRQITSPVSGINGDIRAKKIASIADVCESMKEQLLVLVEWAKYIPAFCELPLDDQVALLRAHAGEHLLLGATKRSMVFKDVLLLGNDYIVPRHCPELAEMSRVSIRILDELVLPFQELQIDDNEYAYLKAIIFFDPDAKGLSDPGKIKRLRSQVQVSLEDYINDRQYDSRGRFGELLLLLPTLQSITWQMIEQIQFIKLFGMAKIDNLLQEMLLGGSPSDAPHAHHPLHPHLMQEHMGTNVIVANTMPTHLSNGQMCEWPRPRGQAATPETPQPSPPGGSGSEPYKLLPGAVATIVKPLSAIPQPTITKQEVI

Experiment [8] addresses Nuclear receptor subfamily 4 group A member 2 (Homo sapiens) (UniProt P43354). Description: ATG_NURR1_TRANS: Attagene TRANS-FACTORIAL HepG2 Assay for human Nuclear Receptor Related Protein 1 (NURR1) (AID 2282985). Conditions: HepG2 Attagene TRANS reporter, mRNA readout. In outline: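 Reporter transcript induction, measured by RT-PCR with fluorescent labelling, HpaI digestion and capillary electrophoresis, after 24 hr dosing of human HepG2 cells transiently expressing an exogenous NR-Gal4 fusion with GAL4-UAS-driven reporters; DMSO as baseline.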

Experiment [9] addresses Oxysterols receptor LXR-beta (Homo sapiens) (UniProt P55055). As to the kind of experiment: ATG_LXRb_TRANS: Attagene TRANS-FACTORIAL HepG2 Assay for human Liver X Receptor beta (LXRb) (AID 2282981). Conditions: HepG2 Attagene TRANS GAL4-LXRb reporter, mRNA. In outline: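 After 24 h chemical treatment of transfected HepG2 cells carrying exogenous NR-Gal4 chimeras, reporter mRNA was quantified by fluorescent RT-PCR and capillary electrophoresis; activity taken as increase over DMSO controls.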

Experiment [10] can be described thus: ATG_M_06_TRANS: Attagene TRANS-FACTORIAL HepG2 Assay for M06 Transcription Factor (Internal Marker) (AID 2282983).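 On AC50: potency for rise in reporter mRNA above DMSO baseline.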 The conditions noted are these: HepG2 Attagene TRANS M06 internal marker reporter. An outline of the steps:
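mRNA levels of a reporter transcript, quantified as FAM fluorescence on capillary electrophoresis, served as readout. HepG2 cells expressing exogenous GAL4-chimera reporter constructs were exposed for 24 h. Gain of signal over DMSO was evaluated.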

Values joined by “and” are separate entries in the source; they are usually repeats but may differ in a detail not shown here. Equal values may be shown once. Records with an inconclusive call do not appear. More than one record can exist for a structure, and the calls need not agree. Active and inactive are the calls of the source. How the source made its calls, unless noted: active means hit-call score of the fitted dose curve at least 0.9, where 1 is the maximum; inconclusive means response in the unintended direction; inactive means score below 0.9.

Chain of Estrogen-related receptor gamma (Homo sapiens) (P62508 whole entry, looked up, the tested form may be a part): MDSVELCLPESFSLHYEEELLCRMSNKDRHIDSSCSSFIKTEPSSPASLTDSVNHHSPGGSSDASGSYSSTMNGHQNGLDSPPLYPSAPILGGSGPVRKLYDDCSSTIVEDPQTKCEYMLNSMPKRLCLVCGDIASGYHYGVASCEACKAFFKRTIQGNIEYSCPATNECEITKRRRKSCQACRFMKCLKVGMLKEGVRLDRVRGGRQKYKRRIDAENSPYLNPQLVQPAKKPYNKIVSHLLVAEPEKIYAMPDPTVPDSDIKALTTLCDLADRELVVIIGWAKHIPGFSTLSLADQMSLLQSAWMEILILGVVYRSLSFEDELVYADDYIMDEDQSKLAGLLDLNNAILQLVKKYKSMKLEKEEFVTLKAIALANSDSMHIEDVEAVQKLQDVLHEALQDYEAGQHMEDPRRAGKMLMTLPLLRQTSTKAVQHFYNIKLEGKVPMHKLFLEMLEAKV
Chain of Bile acid receptor (Homo sapiens) (Q96RI1 whole entry, looked up, the tested form may be a part): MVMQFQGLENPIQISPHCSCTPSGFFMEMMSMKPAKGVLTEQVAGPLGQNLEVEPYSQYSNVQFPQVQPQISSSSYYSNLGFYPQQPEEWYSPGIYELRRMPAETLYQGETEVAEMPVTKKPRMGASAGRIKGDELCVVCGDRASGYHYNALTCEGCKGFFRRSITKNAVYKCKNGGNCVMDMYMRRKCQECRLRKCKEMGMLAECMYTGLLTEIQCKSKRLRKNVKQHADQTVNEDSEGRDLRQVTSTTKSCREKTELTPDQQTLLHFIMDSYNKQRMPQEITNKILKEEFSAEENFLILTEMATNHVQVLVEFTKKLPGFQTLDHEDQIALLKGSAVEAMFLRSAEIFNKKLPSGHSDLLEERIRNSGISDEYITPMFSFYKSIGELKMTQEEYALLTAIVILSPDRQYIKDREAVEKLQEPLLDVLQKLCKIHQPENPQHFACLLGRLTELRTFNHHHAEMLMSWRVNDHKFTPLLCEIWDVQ
Chain of Oxysterols receptor LXR-beta (Homo sapiens) (P55055 whole entry, looked up, the tested form may be a part): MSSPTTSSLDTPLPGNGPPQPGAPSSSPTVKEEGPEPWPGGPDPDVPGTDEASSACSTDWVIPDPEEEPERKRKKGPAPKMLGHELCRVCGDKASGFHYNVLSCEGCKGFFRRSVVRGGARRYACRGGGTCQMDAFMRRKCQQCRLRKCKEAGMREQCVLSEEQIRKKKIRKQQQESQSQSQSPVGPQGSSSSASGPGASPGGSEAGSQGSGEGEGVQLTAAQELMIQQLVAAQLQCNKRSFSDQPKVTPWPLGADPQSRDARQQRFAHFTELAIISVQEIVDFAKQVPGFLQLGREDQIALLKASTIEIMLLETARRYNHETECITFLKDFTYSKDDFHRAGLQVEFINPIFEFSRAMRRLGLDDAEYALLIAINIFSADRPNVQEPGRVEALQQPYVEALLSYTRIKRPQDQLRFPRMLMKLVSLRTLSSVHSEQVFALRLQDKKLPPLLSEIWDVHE
Chain of Nuclear receptor subfamily 4 group A member 2 (Homo sapiens) (P43354 whole entry, looked up, the tested form may be a part): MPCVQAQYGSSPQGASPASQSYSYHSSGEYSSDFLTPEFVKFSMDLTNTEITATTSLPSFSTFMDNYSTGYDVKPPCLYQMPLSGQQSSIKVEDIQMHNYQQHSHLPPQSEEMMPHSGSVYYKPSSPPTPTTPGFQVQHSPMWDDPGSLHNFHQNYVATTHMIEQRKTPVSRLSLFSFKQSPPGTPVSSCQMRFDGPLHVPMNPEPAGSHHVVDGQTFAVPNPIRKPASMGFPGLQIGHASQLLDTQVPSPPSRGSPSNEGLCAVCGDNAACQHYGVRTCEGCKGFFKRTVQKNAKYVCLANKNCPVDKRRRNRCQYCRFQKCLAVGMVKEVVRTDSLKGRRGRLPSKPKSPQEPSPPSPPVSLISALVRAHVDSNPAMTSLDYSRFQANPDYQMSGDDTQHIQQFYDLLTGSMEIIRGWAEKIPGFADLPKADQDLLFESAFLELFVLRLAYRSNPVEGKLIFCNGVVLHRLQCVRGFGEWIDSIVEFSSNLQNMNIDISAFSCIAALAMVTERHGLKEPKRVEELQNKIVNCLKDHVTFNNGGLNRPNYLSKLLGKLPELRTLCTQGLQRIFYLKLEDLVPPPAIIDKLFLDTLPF
Chain of Glucocorticoid receptor (Homo sapiens) (P04150 whole entry, looked up, the tested form may be a part): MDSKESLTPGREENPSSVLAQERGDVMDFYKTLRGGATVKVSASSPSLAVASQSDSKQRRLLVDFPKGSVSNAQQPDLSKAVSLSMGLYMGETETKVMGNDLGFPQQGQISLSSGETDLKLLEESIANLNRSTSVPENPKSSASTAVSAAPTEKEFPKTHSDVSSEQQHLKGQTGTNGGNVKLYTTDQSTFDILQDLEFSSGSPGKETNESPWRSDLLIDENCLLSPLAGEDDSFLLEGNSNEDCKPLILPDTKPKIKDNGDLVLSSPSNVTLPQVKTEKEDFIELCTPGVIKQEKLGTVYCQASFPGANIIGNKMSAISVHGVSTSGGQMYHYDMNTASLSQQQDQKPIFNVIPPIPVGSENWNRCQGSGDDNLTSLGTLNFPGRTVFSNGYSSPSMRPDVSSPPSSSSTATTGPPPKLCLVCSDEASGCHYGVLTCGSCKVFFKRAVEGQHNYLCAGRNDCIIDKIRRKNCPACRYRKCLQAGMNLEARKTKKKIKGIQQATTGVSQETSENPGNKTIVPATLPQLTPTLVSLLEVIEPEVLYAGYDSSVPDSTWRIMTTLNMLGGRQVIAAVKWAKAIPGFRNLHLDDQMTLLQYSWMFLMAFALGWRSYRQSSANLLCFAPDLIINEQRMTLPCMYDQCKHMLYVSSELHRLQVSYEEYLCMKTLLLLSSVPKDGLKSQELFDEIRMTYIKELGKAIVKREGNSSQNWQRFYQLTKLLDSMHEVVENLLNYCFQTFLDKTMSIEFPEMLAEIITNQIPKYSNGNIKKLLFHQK
Chain of Oxysterols receptor LXR-alpha (Homo sapiens) (Q13133 whole entry, looked up, the tested form may be a part): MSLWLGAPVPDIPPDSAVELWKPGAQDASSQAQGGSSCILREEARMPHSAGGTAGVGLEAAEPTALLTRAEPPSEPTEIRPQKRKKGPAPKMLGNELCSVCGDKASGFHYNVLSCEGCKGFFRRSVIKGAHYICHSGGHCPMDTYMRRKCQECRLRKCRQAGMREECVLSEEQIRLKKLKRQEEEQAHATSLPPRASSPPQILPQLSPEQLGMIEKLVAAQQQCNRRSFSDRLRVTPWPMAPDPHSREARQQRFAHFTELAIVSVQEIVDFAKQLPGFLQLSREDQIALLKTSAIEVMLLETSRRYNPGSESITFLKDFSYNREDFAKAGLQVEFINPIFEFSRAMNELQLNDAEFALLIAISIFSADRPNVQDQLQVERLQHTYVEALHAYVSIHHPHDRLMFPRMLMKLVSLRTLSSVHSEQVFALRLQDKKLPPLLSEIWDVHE
Chain of Transcriptional activator Myb (Homo sapiens) (P10242 whole entry, looked up): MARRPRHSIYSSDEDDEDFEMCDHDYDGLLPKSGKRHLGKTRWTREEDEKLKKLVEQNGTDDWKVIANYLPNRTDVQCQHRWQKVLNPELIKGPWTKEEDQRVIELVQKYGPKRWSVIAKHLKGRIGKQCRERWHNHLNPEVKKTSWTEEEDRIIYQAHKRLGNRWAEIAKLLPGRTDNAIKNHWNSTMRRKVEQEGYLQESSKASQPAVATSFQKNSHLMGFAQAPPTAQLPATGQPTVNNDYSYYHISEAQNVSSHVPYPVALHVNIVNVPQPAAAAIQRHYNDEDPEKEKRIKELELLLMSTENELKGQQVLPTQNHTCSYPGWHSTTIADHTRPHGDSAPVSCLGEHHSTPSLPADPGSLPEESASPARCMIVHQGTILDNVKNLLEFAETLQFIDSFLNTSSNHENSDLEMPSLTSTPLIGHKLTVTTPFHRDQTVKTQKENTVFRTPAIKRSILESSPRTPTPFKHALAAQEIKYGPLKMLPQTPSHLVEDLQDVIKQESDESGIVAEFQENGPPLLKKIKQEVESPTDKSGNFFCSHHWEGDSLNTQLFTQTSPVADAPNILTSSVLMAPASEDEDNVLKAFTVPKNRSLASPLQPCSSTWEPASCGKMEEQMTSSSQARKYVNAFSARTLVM

Turning to `CCCCC(CC)COP(=O)(O)OCC(CC)CCCC` (stereo not drawn), the result in experiment [1], in experiment [2], in experiment [3], in experiment [4] and in [5] was inactive.
On to `CC(Cc1ccc(O)c(O)c1)C(C)Cc1ccc(O)c(O)c1` (stereo not drawn), for which the result in experiment [1], in experiment [2], in [3], in [6], in experiment [7] and in experiment [4] was inactive. The compound was called inactive in [5]. Besides, the AC50 (commonly the midpoint of the concentration-response curve, whichever way the signal moves) in [8] is 57.1 µM (active).
On to `O=C(O)C(F)(F)C(F)(F)C(F)(F)C(F)(F)F`, for which the call in experiment [1], in experiment [2], in experiment [3], in experiment [6], in [9] and in experiment [4] was inactive. Besides, the compound was classed as inactive in [5].
For `FC(F)(F)C(F)(F)C(F)(F)C(F)(F)C(F)(F)C(F)(F)CCS`, the result in [1], in experiment [3], in [6], in experiment [9], in experiment [10] and in experiment [4] was inactive. In addition, the call in experiment [8] and in [5] was inactive.
For `FC(F)(F)C(F)(F)C(F)(F)CI`, the result in experiment [1], in experiment [3], in [6], in experiment [9], in experiment [7] and in [5] was inactive.
For the compound `FC(F)(F)C(F)(F)CNCC(F)(F)C(F)(F)F`, the compound was called inactive in [1], in experiment [3], in experiment [6], in experiment [9], in [7] and in [10]. Also, the result in experiment [4], in experiment [8] and in experiment [5] was inactive.
In the case of `Nc1ccc(S(=O)(=O)Nc2nccs2)cc1`, the call in [1], in [2], in experiment [6], in experiment [9], in [7] and in experiment [10] was inactive. For the same compound, the compound was called inactive in experiment [4], in experiment [8] and in [5].
For `O=C(O)C(F)(OC(F)(F)C(F)(OC(F)(F)C(F)(OC(F)(F)C(F)(F)C(F)(F)F)C(F)(F)F)C(F)(F)F)C(F)(F)F` (stereo not drawn), the call in experiment [1], in experiment [2], in experiment [3], in experiment [6], in experiment [9] and in experiment [10] was inactive. Moreover, the result in experiment [8] and in [5] was inactive.
Consider `CC(C)(C)C(=O)CC(=O)C(F)(F)C(F)(F)C(F)(F)F`, for which the compound was classed as inactive in experiment [1], in experiment [2], in [3], in experiment [9], in [10] and in [4]. Moreover, the compound was called inactive in [8] and in [5].
Turning to `CC/C=C\CCOC(=O)c1ccccc1`, the compound was classed as inactive in experiment [1], in experiment [2], in [6], in [9], in [7] and in experiment [4]. Further, the outcome in experiment [8] and in [5] was inactive.
Turning to `CCO[Si](CCC(F)(F)C(F)(F)C(F)(F)C(F)(F)C(F)(F)C(F)(F)F)(OCC)OCC`, the call in experiment [1], in [2], in [3], in [6], in experiment [9] and in experiment [7] was inactive. The compound was classed as inactive in experiment [4], in [8] and in experiment [5].
On to `FC(F)(F)C(F)(F)C(F)(F)N(C(F)(F)C(F)(F)C(F)(F)F)C(F)(F)C(F)(F)C(F)(F)F`, for which the compound was called inactive in experiment [1], in [3], in [6], in experiment [7], in experiment [10] and in experiment [4]. Besides, in experiment [5], the result was inactive.
Consider `c1ccc(B(c2ccccc2)c2ccccc2)cc1`, for which the result in [1], in experiment [2], in [3], in experiment [6], in experiment [7] and in [4] was inactive. In addition, the outcome in experiment [5] was inactive.
With `CCN(Cc1cccc(S(=O)(=O)O)c1)c1ccc(C(=C2C=CC(=[N+](CC)Cc3cccc(S(=O)(=O)O)c3)C=C2)c2ccc(O)cc2S(=O)(=O)[O-])cc1`, the call in experiment [1], in experiment [3], in experiment [6], in [9], in experiment [4] and in experiment [8] was inactive. The call in experiment [5] was inactive.
In the case of `O=C(O)C(F)(F)C(F)(F)C(F)(F)C(F)(F)C(F)(F)C(F)(F)C(F)(F)C(F)(F)C(F)(F)C(F)F`, the outcome in experiment [1], in [3], in experiment [7], in experiment [10], in experiment [4] and in experiment [5] was inactive. Besides, the AC50 is 50 µM (active) in experiment [6], 78 µM (active) in [9] and 28.2 µM (active) in experiment [8].
As for `Cc1cc(C)cc(O)c1`, the outcome in experiment [1], in experiment [2], in experiment [6], in experiment [9], in [7] and in experiment [5] was inactive.
Regarding `[Co]`, the compound was called inactive in experiment [1], in experiment [3], in experiment [6], in experiment [9], in [4] and in [8]. Also, the result in [5] was inactive.
Consider `Cc1ccc(S(=O)(=O)NCl)cc1`, for which the outcome in experiment [1], in experiment [2], in experiment [6], in experiment [7], in experiment [8] and in [5] was inactive.
For `O=S(=O)(OCCOC(F)(F)F)C(F)(F)F`, the compound was classed as inactive in experiment [1], in [2], in experiment [3], in [6], in experiment [9] and in experiment [7]. Also, the compound was classed as inactive in experiment [10], in [4], in [8] and in experiment [5].
On to `OCCCC(F)(F)C(F)(F)C(F)(F)C(F)(F)C(F)(F)C(F)(F)C(F)(F)F`, for which the call in [1], in experiment [2], in experiment [3], in [6], in experiment [9] and in [4] was inactive. In addition, in [5], the result was inactive. For the same compound, the concentration at half-maximal activity (AC50) is 79.1 µM (active) in [10]; 16.6 µM (active) and 17.2 µM (active) in [8]; 81.7 µM (active) in experiment [5].
Consider `FC(F)(F)C(F)(F)C(F)(F)C(F)(F)C(F)(F)C(F)(F)C(F)(F)Br`, for which the outcome in experiment [1], in experiment [2], in [3], in experiment [6], in experiment [9] and in experiment [7] was inactive. The result in experiment [10], in [4] and in experiment [5] was inactive.
Take `CCCCCCCCCCCCCCCC[N+](C)(C)Cc1ccccc1`: the AC50 in [1] was 45.2 µM (active); in experiment [7], 24.8 µM (active). In addition, the call in experiment [2], in experiment [3], in experiment [6], in experiment [9], in [8] and in experiment [5] was inactive.
For `C=C(C)C(=O)OCC(F)(F)C(F)(F)C(F)(F)F`, the result in [1], in experiment [2], in experiment [3], in experiment [6], in [9] and in experiment [4] was inactive. For the same compound, the compound was called inactive in [8] and in [5].
Consider `O=C(O)C(F)(F)C(F)(F)C(F)(F)C(F)(F)C(F)(F)C(F)(F)C(F)(F)C(F)(F)C(F)(F)C(F)(F)C(F)(F)C(F)(F)F`, for which the result in experiment [1], in experiment [2], in experiment [3], in experiment [6], in experiment [9] and in experiment [7] was inactive. Besides, the compound was called inactive in experiment [4], in [8] and in [5].

Values taken from PubChem BioAssay (EPA / NIEHS).
